The panel holds about 83,000 compounds, 20% with a hit somewhere; the sample as a whole holds those more often.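 Method: cells in 96-well plates; compound added at one concentration; 48 h incubation; percent growth measured; values under 10 scored active.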 Unmarked numbers belong to inactive results. Active and inactive are the calls of the source.

For the assay, the system named is MDA-MB-468 breast. Nature of the assay: NCI-60 one-dose screen, 48 h (100 = growth as untreated, 0 = no growth, -100 = all killed). As to conditions: 10 µM unless noted.
As for `O=C(O)c1nn(-c2ccc(Cl)cc2)nc1N1CCCC1`, the growth is 86%.
As to `CC(C)OC(=O)OCOP(=O)(OCOC(=O)OC(C)C)C1CCCN(O)C1=O` (stereo not given), the growth was 36.3%.
Take `CC(=C(c1ccc(OCCN2CCCCC2)cc1)c1ccc(OCCN2CCCCC2)cc1)c1ccc(Cl)cc1`: the growth is -79.6% (active).
As to `O=C1C=C(O)c2ccccc2C1=O.[Ag]`, the growth was 99%.
For the molecule `COc1ccc(Nc2ncccc2C(=O)NCc2cn(Cc3cccc(Oc4ccccc4)c3)nn2)c(OC)c1`, the growth was 14.8%.
In the case of `COc1ccc2cc(-c3cnc4nonc4n3)ccc2c1`, the growth is -2.09% (active).
For the molecule `CCOc1c(Br)cc(C2C(C(=O)OC)=CN(C)C=C2C(=O)OC)cc1OC`, the growth was 0.386% (active).
To `COc1ccc(-c2ccc(NNC(=O)c3ccc(F)cc3)nn2)cc1OC` belongs 56.2%; to `COc1ccc(COc2ccc(/C=C3/C(=O)Nc4cc(Cl)ccc43)cc2)cc1`, 93.4%; to `CN1C(=O)N(C)C2Nn3c(s/c(=C\c4ccc(Cl)cc4Cl)c3=O)=NC21` (stereo not given), 59%.
To `COc1ccc(S(=O)(=O)Nc2c(/C=C\c3cc(OC)c(OC)c(OC)c3)ccc(OC)c2O)cc1` belongs 10.9%; to `C/C(=C(/c1ccc(Cl)cc1)c1ccc(OCCCN(C)C)cc1)c1ccc(Cl)cc1`, 89.4%; to `CC(C)OC(=O)c1ccc2n1CCCc1cnc(Nc3ccccc3)nc1-2`, 44.6%.
To `COc1ccc(Cc2nc3cc(OC)c(OC)cc3c(=O)[nH]2)cc1` belongs 56%; to `CC(=O)NCC(=O)c1ccc([N+](=O)[O-])cc1`, 117%.
Take `Clc1cccc(-c2cc(-c3ccc4c(c3)OCCO4)[nH]n2)c1`: the growth is 6.54% [25 µM] (active).
For `C#CCCCCCCC[C@@H]1OC(=O)[C@H]([C@@H](C)CC)NC(=O)[C@H]([C@@H](C)CC)NC(=O)CC(=O)[C@@H]1C`, the growth is 95.3%.
On to `FC(F)(F)c1cccc(-c2cn3c(ccc4ccccc43)n2)c1`, for which the growth was 104%.
`O=C1c2ccc3c4c(ccc(c24)C(=O)N1CCCNCc1ccccc1F)C(=O)N(CCCNCc1ccccc1F)C3=O`: the growth is -95.1% (active).
With `CC(C)N1CC(=O)N2CSCC2C1=O` (stereo not given), the growth was 92.6%.
To `C=C(C)[C@@H]1CC[C@]2(C)[C@H](CC=C3[C@@H]4CC(C)(C)CC[C@]4(C(N)=O)CC[C@]32C)[C@@]1(C)CCC#N` belongs 15.1%; to `CCCCCCCCn1ccc2cc(NC(=O)CN3CCN(c4nc(C)cc(N5CCCCC5)n4)CC3)ccc21`, 73.2%; to `COc1cccc(C(=O)NNc2nc(Cl)nc(N3CCN(C(c4ccccc4)c4ccccc4)CC3)n2)c1`, -17.1% (active).
Regarding `O=c1nc(NO)[nH]c(=O)n1Cc1ccc(F)cc1`, the growth is 107%.
For the molecule `CCCCN(CCCC)c1cc(C(=O)CCCCCN)c2ccccc2n1`, the growth was 84.5%.
To `COc1ccc(-c2nn(-c3ccc(NC(=O)Nc4ccc(Cl)c(C(F)(F)F)c4)cc3)cc2-c2ccncc2)cc1Cl` belongs -46.4% (active).
As to `NS(=O)(=O)c1ccc(-n2ncc3c(=O)[nH]c(CN4CCN(c5cc6c(cc5F)c(=O)c(C(=O)O)cn6C5CC5)CC4)nc32)cc1`, the growth is 95.4%.
For the molecule `COc1cc2c(Oc3ccc(NC(=O)C4(C(=O)Nc5ccc(F)cc5)CC4)cc3F)ccnc2cc1OCCCN1CCOCC1`, the growth is 12.1%.
For the molecule `COc1ccc2c(c1)C(=O)/C(=C/c1ccccn1)CC2`, the growth was 40.4%.
Turning to `COc1cc(-c2nccc3[nH]c(-c4cccc5[nH]ccc45)nc23)cc(OC)c1OC`, the growth was -26.1% (active).
For the molecule `O=C(O)CCC/C=C\C[C@H]1C=CC(=O)/C1=C/C[C@@H](O)CCc1cccc(C(F)(F)F)c1`, the growth is -6.7% (active).
On to `COCCOc1cnc2ccn([C@H](C)c3nnc4c(F)cc(-c5cnn(C)c5)cn34)c(=O)c2c1`, for which the growth was 96.7%.
On to `Nc1ccc(-c2nn3c(CCC(=O)c4nc5ncccc5[nH]4)nnc3s2)c(O)c1`, for which the growth is 74.6%.
Under `COc1cc2c(c(OC)c1OC)C(=O)/C(=C/c1cc(C)c(O)c(C)c1)S2` stands 5.19% (active).
Regarding `C=CC(=O)Nc1ccc(Nc2nccc(-c3ccc(N4CCCC4)c(C#N)c3)n2)cc1`, the growth was -9.73% (active).
For `CCCCn1c(=O)c(-c2cc(-c3ccc(Cl)cc3)nc(-c3ccc(Cl)cc3)c2)cc2cc(C)ccc21`, the growth was 102%.
Turning to `O=S(=O)(Nc1nccs1)c1ccc(Nc2nc(-c3ccncc3)cs2)cc1`, the growth was 101%.
With `OC1Cc2ccccc2C1`, the growth is 105%.
Consider `Brc1ccc2[nH]cc(-c3cncn3CCc3ccccc3)c2c1`, for which the growth is 17.2%.
In the case of `Nc1ccc(-c2cccs2)cc1NC(=O)c1ccc(CCCC(=O)Nc2ccc(C3CC3N)cc2)cc1` (stereo not given), the growth is 69.6%.

For the origin of these results see PubChem BioAssay (NCI).
